A selection follows.
aSyn 5UTR act = Activators via SNCA 5'UTR binding, MLPCN. activity score, % (tested at 7.5 µM), hits read low. 300,000 compounds, 7.1% hits. alpha-synuclein 5'UTR reporter, activators screen. AID 1814; in the data active means activity score below about -60%
Of the large screens only hits and unclear results are named; the others gave an inactive call.

Cc1ccc(C(=O)NC(=S)Nc2cccc3nsnc23)cc1	aSyn 5UTR act -100.5
CC1(C)Cc2c(c(N3CCOCC3)nc3snc(N)c23)CO1	aSyn 5UTR act -169.3
O=C(CN1C(=O)S/C(=C\C=C\c2ccccc2)C1=O)NC1CCS(=O)(=O)C1 (stereo not given)	aSyn 5UTR act -169.0
CCC(=O)Nc1ccc2c(c1)ncn2-c1ccccc1	aSyn 5UTR act -75.0
COc1cc(OC)c(NC(=O)c2cccc(F)c2)cc1Cl	aSyn 5UTR act -64
Cc1cccc(NC(=O)c2onc3c2CCCC3)n1	none
CCCc1cc(C(=O)NCCc2ccccc2)no1	aSyn 5UTR act -91.2
COc1ccc(Br)cc1C(=O)Nc1cc(C)cc(C)c1	aSyn 5UTR act -62
CCOC(=O)C(=Cc1ccc(OCc2ccc([N+](=O)[O-])cc2)c(OC)c1)C(=O)OCC	aSyn 5UTR act -267
C=CCNS(=O)(=O)c1nc(C)c(Cl)c(C)c1C#N	aSyn 5UTR act -110
S=C1NC(c2ccccc2)=NCN1c1ccc(Cl)cc1	aSyn 5UTR act -84.0
C=CCn1c(=O)c2ccccc2n2c(SCc3nc4ccccc4s3)nnc12	aSyn 5UTR act -97
CCOC(=O)c1cnc2c(C(=O)OCC)cnn2c1N	aSyn 5UTR act -63.4
Cc1c(NC(=S)NC(=O)Cc2ccccc2)cccc1C(=O)O	aSyn 5UTR act -79
O=C(CSc1ncnc2c(-c3ccc(Cl)cc3)nsc12)c1ccccc1	aSyn 5UTR act -98
Cc1cc(OCc2cc(C(=O)N(C)C(C)c3ccccn3)no2)cc(C)c1Cl (stereo not given)	aSyn 5UTR act -93
CCOCCCn1c(SCc2nc3ccccc3s2)nc2ccccc2c1=O	aSyn 5UTR act -78
CCc1ccc(NC(=O)c2cnn3ccccc23)cc1	none
Cc1ccsc1CCNC(=O)C1CCC(=O)N(CCc2cccc(F)c2)C1 (stereo not given)	aSyn 5UTR act -102
CCCN1CCC(=O)N([C@H](CSc2ccccc2)c2ccccc2)CC1	aSyn 5UTR act -72.1
CC(=O)Nc1ccc(N=Cc2ccc(OCc3ccccc3)cc2)cc1	aSyn 5UTR act -129
COc1ccc(/C(N)=N/OC(=O)c2ccco2)cc1	none
O=Cc1sc(Nc2ccccc2)nc1Cl	aSyn 5UTR act -117
COc1ccc(C(=O)Nc2cc(Cl)ccc2Cl)c(OC)n1	aSyn 5UTR act -91
COCCN(Cc1ccccc1)C(=S)Nc1ccc(Cl)cc1	none
Cc1cc(C(=O)N(C)C)sc1-c1ccccc1	aSyn 5UTR act -132
O=C(COc1ccc(Cc2ccccc2)cc1)c1ccc(F)cc1	aSyn 5UTR act -72
O=C(Oc1ccc(-c2cnc3ccccc3n2)cc1)c1cccc([N+](=O)[O-])c1	aSyn 5UTR act -183
Cc1cccc(N=Nc2c(O)[nH]c3ccc(Br)cc23)c1	aSyn 5UTR act -72.4
CC(=O)c1ccc(NC(=O)Oc2ccccc2)cc1	aSyn 5UTR act -62.5
O=C(CSc1ccc(Cl)cc1)Nc1ccc(-c2nc3ccccc3[nH]2)cc1	aSyn 5UTR act -94
COc1ccc(CCC(=O)NCCS(=O)(=O)N2CCN(c3ccccc3OC)CC2)cc1	aSyn 5UTR act -112.5
O=C(Nc1ccc(N2CCCC2=O)cc1)c1cccc(F)c1	aSyn 5UTR act -97.9
Cc1ccc(OCC(=O)Nc2cccc(C)n2)c(C)c1	aSyn 5UTR act -136.9
C/[N+]([O-])=C/c1c(OCc2ccccc2)ccc2ccccc12	aSyn 5UTR act -91.3
COc1ccc(-n2cnc3sc4c(c3c2=O)CCCC4)cc1	aSyn 5UTR act -88.0
CC1Oc2ccccc2N(CC(=O)NCc2ccccc2)C1=O (stereo not given)	aSyn 5UTR act -91
COc1ccccc1NC(=O)C(C/C=C(\C)Cl)C(C)=O (stereo not given)	aSyn 5UTR act -73.3
Cc1ccnc(NCc2cc(C)ccc2O)c1	aSyn 5UTR act -69.1
CCOC(=O)CN1C(=O)S/C(=C/C=C/c2ccc(N(C)C)cc2)C1=O	aSyn 5UTR act -165.3
O=C(Nc1sc2c(c1C(=O)O)CCCCC2)c1ccco1	aSyn 5UTR act -96
Cc1ccc(NC(=O)c2ccoc2C)cc1C	aSyn 5UTR act -231
CCN(CC)S(=O)(=O)c1ccc2nc(NC(=O)c3ccco3)sc2c1	aSyn 5UTR act -63
O=C1C(C=Nc2ccccc2O)=C(O)c2ccccc21	aSyn 5UTR act -185.8
CN(C)/C=N/c1nc2ccc3c(c2s1)CCCC3	aSyn 5UTR act -138
COc1cc(N2Cc3ccccc3C2)ccc1C=O	aSyn 5UTR act -151
CCc1sc(C(=O)Nc2ncccc2C)cc1C	aSyn 5UTR act -66.6
c1ccc(Nc2scc(-c3ccccc3)[n+]2Cc2ccco2)cc1	aSyn 5UTR act -222
Cc1ccc(/C=N/NC(=O)c2c[nH]c3ccccc23)s1	aSyn 5UTR act -113
O=C(N/N=C/c1c[nH]c2ccccc12)c1cc(-c2ccc(-c3ccccc3)cc2)n[nH]1	aSyn 5UTR act -145.6
CC(=O)Nc1ccc(/C(C)=N\NC(=O)c2ccc(-c3ccccc3)cc2)cc1	none
N#CC(=C1CCCC1)c1nc(-c2ccccc2O)cs1	aSyn 5UTR act -209.5
CSc1nc2sc3c(c2c(=O)n1C)CCC(C)C3 (stereo not given)	aSyn 5UTR act -165
O=C(Cc1c[nH]c2ccccc12)N1CCc2ccccc21	aSyn 5UTR act -63
COc1cc(C(=O)NCC(=O)N2CCN(S(=O)(=O)c3cc(C)ccc3C)CC2)cc(OC)c1OC	aSyn 5UTR act -75.0
CCOC(=O)C(C)On1c(-c2cccc(Cl)c2)nc2ccc([N+](=O)[O-])cc21 (stereo not given)	aSyn 5UTR act -62.0
Cc1ccc(NC(=O)N/C=C/c2ccccc2)cc1	aSyn 5UTR act -92.0
COc1ccccc1Nc1nc(-c2cccs2)cs1	aSyn 5UTR act -254
